Experimental data published in PubChem BioAssay (EPA / NIEHS).
Values joined by “and” are separate entries in the source; they are usually repeats but may differ in a detail not shown here. Equal values may be shown once. Results filed as inconclusive are left out. Active and inactive are the calls of the source. The calls were made as follows: active = hit-call score of the fitted dose curve at least 0.9, where 1 is the maximum; inconclusive = response in the unintended direction; inactive = score below 0.9.

How the values were obtained:
[1] = molecular target: Nuclear receptor subfamily 1 group I member 2 (Mus musculus) (UniProt O54915); experiment: ATG_mPXR_XSP1: Attagene TRANS-FACTORIAL Multi-Species (XSP1) HepG2 Assay for mouse Pregnane X Receptor (PXR) (AID 2283803)
Sequence of Nuclear receptor subfamily 1 group I member 2 (Mus musculus) (O54915 whole entry, looked up, the tested form may be a part): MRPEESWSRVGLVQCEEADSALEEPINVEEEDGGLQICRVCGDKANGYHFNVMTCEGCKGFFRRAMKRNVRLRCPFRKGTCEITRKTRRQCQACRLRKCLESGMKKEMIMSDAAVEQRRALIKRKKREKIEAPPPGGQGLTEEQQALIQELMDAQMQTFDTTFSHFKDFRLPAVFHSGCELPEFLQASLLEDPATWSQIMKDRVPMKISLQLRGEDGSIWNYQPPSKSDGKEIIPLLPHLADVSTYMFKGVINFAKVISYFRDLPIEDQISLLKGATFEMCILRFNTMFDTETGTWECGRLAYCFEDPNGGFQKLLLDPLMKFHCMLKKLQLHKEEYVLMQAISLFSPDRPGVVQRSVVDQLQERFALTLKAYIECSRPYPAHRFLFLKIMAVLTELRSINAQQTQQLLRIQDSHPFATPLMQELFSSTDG
In short: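 Transiently transfected HepG2 cells expressing a receptor-Gal4 chimera drive a GAL4-UAS reporter; 3 nM 6-alpha-fluorotestosterone included. Reporter mRNA read 24 h post-dose by RT-PCR and capillary electrophoresis; gain of signal relative to DMSO.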

[2] = molecular target: human Thyroid hormone Receptor alpha (TRa), THRA (gene 7067) (UniProt P10827); experiment: ATG_hTRa_XSP1: Attagene TRANS-FACTORIAL Multi-Species (XSP1) HepG2 Assay for human Thyroid hormone Receptor alpha (TRa) (AID 2283805)
Sequence of human Thyroid hormone Receptor alpha (TRa), THRA (gene 7067) (P10827 whole entry, looked up, the tested form may be a part): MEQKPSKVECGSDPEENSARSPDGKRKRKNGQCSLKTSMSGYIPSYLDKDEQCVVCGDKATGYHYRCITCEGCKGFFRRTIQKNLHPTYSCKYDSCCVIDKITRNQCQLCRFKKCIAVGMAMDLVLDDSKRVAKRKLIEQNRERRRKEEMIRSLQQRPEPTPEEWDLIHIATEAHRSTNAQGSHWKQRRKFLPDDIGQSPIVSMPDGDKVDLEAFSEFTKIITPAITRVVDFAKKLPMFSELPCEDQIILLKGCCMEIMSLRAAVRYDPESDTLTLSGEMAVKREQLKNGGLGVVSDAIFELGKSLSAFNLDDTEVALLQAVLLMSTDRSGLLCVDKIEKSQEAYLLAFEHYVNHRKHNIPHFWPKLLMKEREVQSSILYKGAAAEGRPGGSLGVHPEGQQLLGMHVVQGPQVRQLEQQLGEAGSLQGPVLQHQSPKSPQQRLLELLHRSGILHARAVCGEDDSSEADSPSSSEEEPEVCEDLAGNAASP
In short: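 HepG2 cells transiently transfected with GAL4-UAS reporter units expressing chimeric NR-Gal4 proteins, dosed 24 hours with 3 nM 6-alpha-fluorotestosterone present. Reporter mRNA measured by RT-PCR and capillary electrophoresis; gain of signal fitted versus DMSO.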

[3] = system: turtle Thyroid Hormone Receptor, alpha (TRa), gene 101949057; experiment: ATG_trTRa_XSP1: Attagene TRANS-FACTORIAL Multi-Species (XSP1) HepG2 Assay for turtle Thyroid Hormone Receptor, alpha (TRa) (AID 2283806)
In short: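 HepG2 cells transiently transfected with GAL4-UAS reporter units and chimeric receptor-Gal4 constructs, with 3 nM 6-alpha-fluorotestosterone present. Reporter mRNA was quantified 24 h after dosing by RT-PCR, 6-FAM labelling and capillary electrophoresis; gain of signal versus DMSO.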

[4] = molecular target: zebrafish Thyroid Hormone Receptor alpha (TRa), thraa (gene 30670) (UniProt Q98867); experiment: ATG_zfTRa_XSP1: Attagene TRANS-FACTORIAL Multi-Species (XSP1) HepG2 Assay for zebrafish Thyroid Hormone Receptor alpha (TRa) (AID 2283807)
Sequence of zebrafish Thyroid Hormone Receptor alpha (TRa), thraa (gene 30670) (Q98867 whole entry, looked up, the tested form may be a part): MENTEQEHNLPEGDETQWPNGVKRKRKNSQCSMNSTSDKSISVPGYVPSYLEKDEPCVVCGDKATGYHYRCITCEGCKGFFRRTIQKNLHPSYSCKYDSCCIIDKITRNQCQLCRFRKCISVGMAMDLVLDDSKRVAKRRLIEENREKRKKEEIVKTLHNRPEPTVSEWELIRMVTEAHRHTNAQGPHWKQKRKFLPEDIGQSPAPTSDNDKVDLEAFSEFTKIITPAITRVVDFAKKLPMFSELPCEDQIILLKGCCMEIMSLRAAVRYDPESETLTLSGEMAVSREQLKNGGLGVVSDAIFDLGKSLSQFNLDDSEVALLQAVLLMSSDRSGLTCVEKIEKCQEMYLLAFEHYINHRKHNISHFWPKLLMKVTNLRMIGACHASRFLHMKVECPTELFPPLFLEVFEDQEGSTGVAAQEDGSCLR
In short: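 HepG2 cells transiently transfected with GAL4-UAS reporter units including a zebrafish TRa–Gal4 chimera, dosed 24 h with 3 nM 6-alpha-fluorotestosterone present. Reporter mRNA quantified by RT-PCR and capillary electrophoresis; gain versus DMSO.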

[5] = molecular target: human Thyroid hormone Receptor beta (TRb), THRB (gene 7068) (UniProt P10828); experiment: ATG_hTRb_XSP1: Attagene TRANS-FACTORIAL Multi-Species (XSP1) HepG2 Assay for human Thyroid hormone Receptor beta (TRb) (AID 2283808)
Sequence of human Thyroid hormone Receptor beta (TRb), THRB (gene 7068) (P10828 whole entry, looked up, the tested form may be a part): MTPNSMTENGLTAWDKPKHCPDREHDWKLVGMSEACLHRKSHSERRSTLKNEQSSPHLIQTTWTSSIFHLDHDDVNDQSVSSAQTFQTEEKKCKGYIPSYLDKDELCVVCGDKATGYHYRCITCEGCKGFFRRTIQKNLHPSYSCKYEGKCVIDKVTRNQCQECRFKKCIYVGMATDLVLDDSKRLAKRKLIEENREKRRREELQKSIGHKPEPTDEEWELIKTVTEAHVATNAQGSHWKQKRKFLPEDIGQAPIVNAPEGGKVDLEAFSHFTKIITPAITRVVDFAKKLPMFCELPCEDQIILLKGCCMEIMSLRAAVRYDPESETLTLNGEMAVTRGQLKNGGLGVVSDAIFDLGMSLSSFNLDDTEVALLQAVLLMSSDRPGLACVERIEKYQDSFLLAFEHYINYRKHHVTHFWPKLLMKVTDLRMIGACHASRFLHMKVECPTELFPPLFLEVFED
In short: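 HepG2 cells transiently transfected with reporter units driving GAL4-UAS reporters for chimeric NR-Gal4 proteins; 24 h chemical exposure with 3 nM 6-alpha-fluorotestosterone present. Reporter mRNA quantified by RT-PCR and capillary electrophoresis, gain of signal versus DMSO.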

[6] = molecular target: zebrafish Thyroid Hormone Receptor beta (TRb), thrb (gene 30607) (UniProt Q9PVE4); experiment: ATG_zfTRb_XSP1: Attagene TRANS-FACTORIAL Multi-Species (XSP1) HepG2 Assay for zebrafish Thyroid Hormone Receptor beta (TRb) (AID 2283809)
Sequence of zebrafish Thyroid Hormone Receptor beta (TRb), thrb (gene 30607) (Q9PVE4 whole entry, looked up, the tested form may be a part): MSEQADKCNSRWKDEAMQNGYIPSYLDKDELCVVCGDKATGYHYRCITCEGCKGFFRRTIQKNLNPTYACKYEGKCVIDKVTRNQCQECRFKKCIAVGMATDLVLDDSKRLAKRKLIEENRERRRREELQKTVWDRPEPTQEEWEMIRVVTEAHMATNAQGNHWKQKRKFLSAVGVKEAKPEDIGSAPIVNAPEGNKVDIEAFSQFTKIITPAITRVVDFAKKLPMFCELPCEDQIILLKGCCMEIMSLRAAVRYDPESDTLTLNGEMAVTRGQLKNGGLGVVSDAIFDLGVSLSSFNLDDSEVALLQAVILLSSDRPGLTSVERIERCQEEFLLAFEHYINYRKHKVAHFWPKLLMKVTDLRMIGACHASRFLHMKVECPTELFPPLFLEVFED
In short: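 HepG2 cells transiently transfected with multiplexed GAL4-UAS reporter units expressing chimeric zebrafish TRb–Gal4. Dosed 24 h with 3 nM 6-alpha-fluorotestosterone present; reporter mRNA measured by RT-PCR, HpaI digestion and capillary electrophoresis; gain of signal versus DMSO.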

[7] = ATG_XTT_Cytotoxicity_XSP1: Cytotoxicity Assessment in the Attagene TRANS-FACTORIAL Multi-Species (XSP1) HepG2 Assay (AID 2283810)
In short: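 XTT viability readout taken at 24 hours post-dosing in HepG2 liver cells co-treated with 3 nM 6-alpha-fluorotestosterone. Signal loss relative to DMSO controls reflects cytotoxicity.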

[8] = ATG_M_06_XSP2: Attagene TRANS-FACTORIAL Multi-Species (XSP2) HepG2 Assay for M06 Transcription Factor (Internal Marker) (AID 2283811);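 also: hits are increases in signal above the DMSO baseline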
In short: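 HepG2 cells transiently transfected with GAL4-UAS multiple reporter units, medium containing 3 nM 6-alpha-fluorotestosterone and 1.5 nM norgestrel; reporter mRNA measured 24 hours post-dosing by RT-PCR and capillary electrophoresis. Internal background marker, gain of signal vs DMSO.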

[9] = system: turtle Estrogen Receptor (ERa), gene 101933533; experiment: ATG_trERa_XSP2: Attagene TRANS-FACTORIAL Multi-Species (XSP2) HepG2 Assay for turtle Estrogen Receptor (ERa) (AID 2283812);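 also: human HepG2 liver cells transiently expressing turtle ERa-Gal4 chimeric receptor; actives raise reporter signal above DMSO so AC50 reflects agonist activity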
In short: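 HepG2 cells transiently transfected with GAL4-UAS reporter units expressing turtle ERa-Gal4 chimera. Reporter mRNA measured after 24 h dosing by RT-PCR, fluorescent labelling and capillary electrophoresis; gain of signal fitted versus DMSO.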

[10] = molecular target: Estrogen receptor beta (Homo sapiens) (UniProt Q92731); experiment: ATG_hERb_XSP2: Attagene TRANS-FACTORIAL Multi-Species (XSP2) HepG2 Assay for human Estrogen Receptor (ERb) (AID 2283813);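 also: actives raise reporter mRNA above DMSO so AC50 reflects agonist induction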
Sequence of Estrogen receptor beta (Homo sapiens) (Q92731 whole entry, looked up, the tested form may be a part): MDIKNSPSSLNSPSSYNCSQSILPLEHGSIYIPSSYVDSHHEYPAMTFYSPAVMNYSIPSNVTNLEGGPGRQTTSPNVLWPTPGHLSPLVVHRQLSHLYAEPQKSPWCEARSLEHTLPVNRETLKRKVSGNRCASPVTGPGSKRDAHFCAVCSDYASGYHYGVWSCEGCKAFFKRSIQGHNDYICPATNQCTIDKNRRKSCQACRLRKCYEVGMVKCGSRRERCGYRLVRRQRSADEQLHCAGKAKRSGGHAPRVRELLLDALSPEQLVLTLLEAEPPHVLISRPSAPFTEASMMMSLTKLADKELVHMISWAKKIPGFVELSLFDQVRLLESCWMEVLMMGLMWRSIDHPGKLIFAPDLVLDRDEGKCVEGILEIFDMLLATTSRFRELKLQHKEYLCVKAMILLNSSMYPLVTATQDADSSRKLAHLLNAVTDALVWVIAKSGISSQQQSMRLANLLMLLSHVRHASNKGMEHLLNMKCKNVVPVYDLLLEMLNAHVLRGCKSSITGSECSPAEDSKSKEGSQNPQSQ
In short: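 HepG2 cells transiently transfected with GAL4-UAS reporter units and chimeric human ERb-Gal4, 24 h exposure. Reporter mRNA quantified by RT-PCR with FAM labelling, HpaI digestion and capillary electrophoresis; gain of signal versus DMSO.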

[11] = molecular target: zebrafish Estrogen Receptor (ER1), esr1 (gene 259252) (UniProt P57717); experiment: ATG_zfER1_XSP2: Attagene TRANS-FACTORIAL Multi-Species (XSP2) HepG2 Assay for zebrafish Estrogen Receptor (ER1) (AID 2283816)
Sequence of zebrafish Estrogen Receptor (ER1), esr1 (gene 259252) (P57717 whole entry, looked up, the tested form may be a part): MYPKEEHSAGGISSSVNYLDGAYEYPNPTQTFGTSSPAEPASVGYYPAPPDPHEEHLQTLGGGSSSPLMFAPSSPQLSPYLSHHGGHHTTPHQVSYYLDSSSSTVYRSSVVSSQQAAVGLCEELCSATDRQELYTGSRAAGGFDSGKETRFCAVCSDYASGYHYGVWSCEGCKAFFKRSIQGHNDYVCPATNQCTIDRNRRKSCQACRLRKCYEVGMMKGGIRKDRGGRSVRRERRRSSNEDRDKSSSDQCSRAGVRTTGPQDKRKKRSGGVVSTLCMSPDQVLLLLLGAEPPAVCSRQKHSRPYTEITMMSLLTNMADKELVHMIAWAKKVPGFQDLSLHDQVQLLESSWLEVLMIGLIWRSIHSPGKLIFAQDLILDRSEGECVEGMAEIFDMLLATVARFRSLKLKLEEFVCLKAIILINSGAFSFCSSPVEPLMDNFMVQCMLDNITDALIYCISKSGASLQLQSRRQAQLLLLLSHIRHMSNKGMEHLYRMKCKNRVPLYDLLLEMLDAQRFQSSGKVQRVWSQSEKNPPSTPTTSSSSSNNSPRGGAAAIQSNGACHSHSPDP
In short: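 HepG2 cells transiently transfected with a GAL4-UAS reporter and a chimeric zebrafish ER1-Gal4 construct, dosed 24 h. Reporter mRNA quantified by RT-PCR, labelling, HpaI digestion and capillary electrophoresis, relative to DMSO.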

[12] = molecular target: chicken Estrogen Receptor (ERa), ESR1 (gene 396099) (UniProt P06212); experiment: ATG_chERa_XSP2: Attagene TRANS-FACTORIAL Multi-Species (XSP2) HepG2 Assay for chicken Estrogen Receptor (ERa) (AID 2283817);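 also: actives raise reporter signal above DMSO so AC50 reflects ER activation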
Sequence of chicken Estrogen Receptor (ERa), ESR1 (gene 396099) (P06212 whole entry, looked up, the tested form may be a part): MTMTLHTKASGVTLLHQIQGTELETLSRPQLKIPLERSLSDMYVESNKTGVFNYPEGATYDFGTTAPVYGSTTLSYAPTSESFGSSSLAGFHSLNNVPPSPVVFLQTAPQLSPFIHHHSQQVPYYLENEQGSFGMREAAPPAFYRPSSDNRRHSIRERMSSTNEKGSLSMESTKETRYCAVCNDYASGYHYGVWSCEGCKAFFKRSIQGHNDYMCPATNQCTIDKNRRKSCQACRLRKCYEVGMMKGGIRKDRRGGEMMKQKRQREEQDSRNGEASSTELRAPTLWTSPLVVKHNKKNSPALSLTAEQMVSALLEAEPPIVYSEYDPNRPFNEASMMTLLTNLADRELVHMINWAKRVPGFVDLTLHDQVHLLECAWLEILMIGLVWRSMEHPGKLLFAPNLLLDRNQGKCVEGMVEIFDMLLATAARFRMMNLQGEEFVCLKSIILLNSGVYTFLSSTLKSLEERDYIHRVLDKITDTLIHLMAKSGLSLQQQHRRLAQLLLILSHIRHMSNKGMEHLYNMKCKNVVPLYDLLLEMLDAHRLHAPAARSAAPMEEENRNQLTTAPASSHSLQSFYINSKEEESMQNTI
In short: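 Transiently transfected HepG2 cells expressing chimeric chicken ERa-GAL4 reporter units, dosed 24 h with 3 nM 6-alpha-fluorotestosterone and 1.5 nM norgestrel present. Reporter mRNA measured by RT-PCR and capillary electrophoresis; gain-of-signal fitted relative to DMSO.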

[13] = system: zebrafish Estrogen Receptor (ER2a), gene 317734; experiment: ATG_zfER2a_XSP2: Attagene TRANS-FACTORIAL Multi-Species (XSP2) HepG2 Assay for zebrafish Estrogen Receptor (ER2a) (AID 2283818);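 also: hits raise reporter mRNA so AC50 reflects activation of zebrafish ER2a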
In short: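 HepG2 cells transiently transfected with GAL4-UAS reporter units and chimeric zebrafish ER2a-Gal4, exposed 24 h; medium contains 3 nM 6-alpha-fluorotestosterone and 1.5 nM norgestrel. Reporter mRNA quantified by RT-PCR, HpaI digestion, capillary electrophoresis; gain versus DMSO.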

[14] = system: zebrafish Estrogen Receptor (ER2b), gene 317733; experiment: ATG_zfER2b_XSP2: Attagene TRANS-FACTORIAL Multi-Species (XSP2) HepG2 Assay for zebrafish Estrogen Receptor (ER2b) (AID 2283823);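 also: fitted upward as reporter gain over DMSO so potency reflects activation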
In short: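 Reporter transcripts quantified by RT-PCR, fluorescent labelling and capillary electrophoresis after 24 h dosing of transfected HepG2 expressing zebrafish ER2b-GAL4 fusion. Medium contained 3 nM 6-alpha-fluorotestosterone plus 1.5 nM norgestrel; DMSO baseline.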

[15] = molecular target: GAL4 Transcription Factor (Internal Marker), GAL4 (gene 855828) (UniProt P04386); experiment: ATG_GAL4_XSP2: Attagene TRANS-FACTORIAL Multi-Species (XSP2) HepG2 Assay for GAL4 Transcription Factor (Internal Marker) (AID 2283814);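 also: GAL4 reporter mRNA background control in MRTU transfected cells not a receptor target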
Sequence of GAL4 Transcription Factor (Internal Marker), GAL4 (gene 855828) (P04386 whole entry, looked up, the tested form may be a part): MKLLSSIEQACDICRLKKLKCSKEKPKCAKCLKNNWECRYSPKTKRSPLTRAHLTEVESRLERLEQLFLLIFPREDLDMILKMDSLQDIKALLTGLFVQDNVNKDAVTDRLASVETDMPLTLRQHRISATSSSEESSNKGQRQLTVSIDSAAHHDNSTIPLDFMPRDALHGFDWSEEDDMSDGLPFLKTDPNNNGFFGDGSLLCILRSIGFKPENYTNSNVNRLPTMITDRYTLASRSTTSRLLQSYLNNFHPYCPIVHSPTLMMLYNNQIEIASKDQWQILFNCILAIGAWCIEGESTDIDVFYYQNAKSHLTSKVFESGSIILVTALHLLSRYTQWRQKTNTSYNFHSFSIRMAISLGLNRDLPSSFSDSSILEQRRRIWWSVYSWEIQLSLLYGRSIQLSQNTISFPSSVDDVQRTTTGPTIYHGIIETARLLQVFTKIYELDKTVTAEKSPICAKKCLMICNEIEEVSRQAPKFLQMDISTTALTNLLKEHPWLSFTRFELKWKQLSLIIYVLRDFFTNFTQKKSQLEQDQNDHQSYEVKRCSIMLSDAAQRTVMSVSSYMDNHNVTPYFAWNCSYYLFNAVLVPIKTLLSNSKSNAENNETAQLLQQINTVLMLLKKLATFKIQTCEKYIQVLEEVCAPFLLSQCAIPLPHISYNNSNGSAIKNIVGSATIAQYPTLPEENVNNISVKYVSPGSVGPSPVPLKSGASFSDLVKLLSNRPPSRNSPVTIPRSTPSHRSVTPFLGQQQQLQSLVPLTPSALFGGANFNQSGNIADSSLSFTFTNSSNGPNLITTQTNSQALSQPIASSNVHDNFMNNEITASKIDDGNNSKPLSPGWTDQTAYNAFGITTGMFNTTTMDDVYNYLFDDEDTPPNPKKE
In short: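 HepG2 cells transiently transfected with GAL4-UAS reporter units, stimulated with 3 nM 6-alpha-fluorotestosterone plus 1.5 nM norgestrel, dosed 24 h. Reporter mRNA by RT-PCR/capillary electrophoresis; gain-of-signal fit versus DMSO, background control.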

[16] = system: chicken Androgen Receptor (AR), gene 422165; experiment: ATG_chAR_XSP2: Attagene TRANS-FACTORIAL Multi-Species (XSP2) HepG2 Assay for chicken Androgen Receptor (AR) (AID 2283819);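 also: hits raise reporter mRNA above DMSO so potency is for activation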
In short: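 HepG2 cells transiently transfected with chicken AR–GAL4 chimeric reporter constructs, stimulated with 3 nM 6-alpha-fluorotestosterone plus 1.5 nM norgestrel, dosed 24 h. Reporter mRNA quantified by RT-PCR and capillary electrophoresis; gain of signal fitted versus DMSO.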

[17] = ATG_M_19_XSP2: Attagene TRANS-FACTORIAL Multi-Species (XSP2) HepG2 Assay for M32 Transcription Factor (Internal Marker) (AID 2283822)
In short: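 Internal background marker in a multi-species nuclear receptor TRANS panel: transfected HepG2 cells exposed 24 h, with 3 nM 6-alpha-fluorotestosterone and 1.5 nM norgestrel present. Readout is RT-PCR of reporter transcripts resolved by capillary electrophoresis, gain-of-signal versus DMSO.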

[18] = system: zebrafish Androgen Receptor (AR), gene 100005148; experiment: ATG_zfAR_XSP2: Attagene TRANS-FACTORIAL Multi-Species (XSP2) HepG2 Assay for zebrafish Androgen Receptor (AR) (AID 2283825);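 also: hits raise reporter mRNA above DMSO so AC50 reflects agonist-type gain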
In short: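 Zebrafish AR–GAL4 chimera transiently expressed with GAL4-UAS reporter in HepG2 cells, co-stimulated with 3 nM 6-alpha-fluorotestosterone and 1.5 nM norgestrel; 24 h dosing, reporter mRNA read by RT-PCR/capillary electrophoresis versus DMSO.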

[19] = molecular target: frog Thyroid hormone Receptor alpha (TRa), thra-a (gene 397942) (UniProt P15204); experiment: ATG_frTRa_XSP1: Attagene TRANS-FACTORIAL Multi-Species (XSP1) HepG2 Assay for frog Thyroid hormone Receptor alpha (TRa) (AID 2283804)
In short: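 HepG2 cells transiently transfected with frog TRa-GAL4 chimeric reporter units, dosed 24 hr with 3 nM 6-alpha-fluorotestosterone present; reporter mRNA quantified by RT-PCR, fluorescent labelling and capillary electrophoresis, gain of signal versus DMSO.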

Measured: AC50

COP(=S)(OC)Oc1ccc([N+](=O)[O-])c(C)c1
active: [1] 27.4 µM | [9] 31.9 µM | [10] 47.5 µM | [12] 38.3 µM | [13] 44.9 µM | [14] 54.5 µM
not listed: [15] | [16] | [17] | [18] | [19]
inactive: all other assays above

CSC(=O)c1c(C(F)F)nc(C(F)(F)F)c(C(=O)SC)c1CC(C)C
active: [1] 0.139 µM | [14] 15.7 µM
not listed: [3] | [4] | [5] | [8] | [10] | [18] | [19]
inactive: all other assays above

Cc1c(COC(=O)[C@@H]2[C@H](/C=C(\Cl)C(F)(F)F)C2(C)C)cccc1-c1ccccc1
active: [1] 2.23 µM | [9] 38.7 µM | [12] 30.5 µM | [14] 100 µM
inactive: [3] | [4] | [10] | [15] | [11] | [13] | [17] | [18]

CC(C)NC(=O)N1CC(=O)N(c2cc(Cl)cc(Cl)c2)C1=O
active: [1] 12 µM
not listed: [2] | [4] | [10] | [16]
inactive: all other assays above

N#Cc1c[nH]cc1-c1cccc2c1OC(F)(F)O2
active: [9] 2.37 µM and 1.02 µM | [11] 25.9 µM | [12] 1.68 µM and 2.04 µM | [13] 25.8 µM and 2.71 µM | [14] 23.2 µM and 17.5 µM
inactive: [8]
